The values below come from PubChem BioAssay.

Activity calls are given as the source filed them.

For test [1], the system named is Human papillomavirus type 1a protein E7 (residues 44-93). Briefly: small molecules binding HPV E7 44-93 – biochemical, small-molecule microarray, residues 44-93, 635 nm fluorescence, primary screen (AID 1108).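 Note: E7 fragment applied at 1 µg/mL in TBST for 1 h at 4 C; score combines spot fluorescence with its signal to noise ratio.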 As to conditions: fluorescence 635 nm, higher = more signal.
Test [2] can be described thus: hepatitis C replication reporter changes, two-sided – Huh7 cells, luciferase reporter, HCV replication inhibitor project, primary screen (AID 1109).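 Note: huh7 hepatoma cells harbouring a luciferase neomycin HCV replicon reporter; luciferase luminescence as measure of HCV replicon replication; test concentration not given here.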 As to conditions: Huh7 HCV replicon luciferase reporter, 48 h; higher = more signal.
The target of test [3] is Left-right determination factor 2 (Homo sapiens) (UniProt O00292). As to the kind of experiment: small molecules binding LEFTY2 protein – biochemical, small-molecule microarray, 635 nm fluorescence scan, primary screen (AID 1110). As to conditions: higher = more signal.
Chain of Left-right determination factor 2 (Homo sapiens) (O00292 whole entry, looked up): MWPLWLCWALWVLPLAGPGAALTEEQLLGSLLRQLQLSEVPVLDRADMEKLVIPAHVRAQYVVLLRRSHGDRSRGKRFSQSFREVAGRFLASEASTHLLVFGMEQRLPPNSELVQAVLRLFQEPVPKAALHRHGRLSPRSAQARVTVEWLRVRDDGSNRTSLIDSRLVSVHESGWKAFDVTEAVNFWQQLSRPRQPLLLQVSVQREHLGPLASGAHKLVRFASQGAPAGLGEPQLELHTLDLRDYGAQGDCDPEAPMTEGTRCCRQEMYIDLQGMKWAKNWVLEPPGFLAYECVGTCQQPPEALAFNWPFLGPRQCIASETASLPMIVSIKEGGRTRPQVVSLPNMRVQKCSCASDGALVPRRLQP
The target of test [4] is Calmodulin-1 (Homo sapiens) (UniProt P0DP23). As to the kind of experiment: small molecules binding calmodulin-1 with EGTA – biochemical, small-molecule microarray, Cy5-labelled CALM1, profiling panel (AID 1111).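 Note: labelled calmodulin applied in Tris saline Tween buffer holding calcium plus EGTA and DTT.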 As to conditions: Cy5-CALM1 binding fluorescence, higher = more signal.
Test [5] shares this target. Briefly: small molecules binding Ca-loaded calmodulin-1 – biochemical, small-molecule microarray, Cy5-labelled CALM1, plus calcium, artefact control for SMM control-protein annotation, profiling panel (AID 1112).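 Note: score merges spot fluorescence with signal to noise from triplicate slides.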 As to conditions: Cy5-CALM1 binding fluorescence, higher = more signal.
The nature of test [6]: probe aWnt5a binding to arrayed compounds – biochemical, biotinylated probe, 635/667 nm fluorescence, primary screen (AID 1113).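 Note: score merges 667 nm fluorescence intensity with signal-to-noise per printed feature.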 As to conditions: small-molecule microarray, higher = more signal.
Test [7] is described as follows: probe aShh binding to arrayed compounds – biochemical, biotinylated probe, 635/667 nm fluorescence, primary screen (AID 1114).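 Note: probe is biotin-labelled aShh protein from a stem cell growth factor screen; measures binding of labelled protein to compounds printed on the slide; score merges feature fluorescence at 667 nm with signal-to-noise.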 As to conditions: small-molecule microarray, higher = more signal.
The nature of test [8]: probe aNog binding to arrayed compounds – biochemical, biotinylated probe, 635/667 nm fluorescence, primary screen (AID 1115).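 Note: probe is biotinylated aNog protein used at 0.15 µg/mL for 1 h at 4 C; z-score combines 667 nm fluorescence of each spot with its signal to noise.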 The settings on record: small-molecule microarray, higher = more signal.
The target in test [9] is Torsin-1A-interacting protein 1 (Homo sapiens) (UniProt Q5JTV8). As to the kind of experiment: compound microarray binding of lysate hLAP1 – cell lysate, small-molecule microarray, COS7 lysate, 635/667 nm fluorescence, primary screen (AID 1116). As to conditions: 635 nm fluorescence, higher = more signal.
Chain of Torsin-1A-interacting protein 1 (Homo sapiens) (Q5JTV8 whole entry, looked up): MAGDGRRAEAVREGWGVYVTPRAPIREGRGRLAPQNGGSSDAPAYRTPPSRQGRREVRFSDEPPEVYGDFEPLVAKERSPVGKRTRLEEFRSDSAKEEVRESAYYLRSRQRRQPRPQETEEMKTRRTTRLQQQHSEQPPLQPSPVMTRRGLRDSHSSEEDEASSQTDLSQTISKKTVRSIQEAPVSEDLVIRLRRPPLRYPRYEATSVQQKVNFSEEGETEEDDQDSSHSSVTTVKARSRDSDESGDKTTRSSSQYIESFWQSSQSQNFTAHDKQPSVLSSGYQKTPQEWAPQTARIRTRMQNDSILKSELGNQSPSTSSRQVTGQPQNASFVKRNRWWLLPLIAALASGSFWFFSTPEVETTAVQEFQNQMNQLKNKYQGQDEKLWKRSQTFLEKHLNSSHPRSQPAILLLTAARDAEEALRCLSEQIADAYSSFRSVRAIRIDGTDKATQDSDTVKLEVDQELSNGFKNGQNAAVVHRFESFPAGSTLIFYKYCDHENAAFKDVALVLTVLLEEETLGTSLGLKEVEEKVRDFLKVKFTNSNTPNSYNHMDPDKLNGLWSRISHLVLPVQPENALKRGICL
The target of test [10] is Alpha-bungarotoxin (Bungarus multicinctus) (UniProt P60615). As to the kind of experiment: compounds binding labelled alpha-BTX control protein – biochemical, small-molecule microarray, Alexa647 label, 635/667 nm fluorescence, artefact control for SMM control protein annotation, profiling panel (AID 1117). The settings on record: alpha-BTX-A647 binding fluorescence, higher = more signal.
Chain of Alpha-bungarotoxin (Bungarus multicinctus) (P60615 whole entry, looked up): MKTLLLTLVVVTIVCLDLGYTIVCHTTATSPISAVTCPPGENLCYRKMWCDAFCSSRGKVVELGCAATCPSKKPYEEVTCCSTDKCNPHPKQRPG

A further test deals with Albumin (Bos taurus) (UniProt P02769). Briefly: compounds binding labelled BSA control protein – biochemical, small-molecule microarray, Alexa647 label, 635/667 nm fluorescence, artefact control for SMM control protein annotation, profiling panel (AID 1118).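 Note: score merges 667 nm emission intensity and signal-to-noise per printed compound spot.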 As to conditions: BSA-A647 binding, fluorescence 635 nm, higher = more signal.
Chain of Albumin (Bos taurus) (P02769 whole entry, looked up): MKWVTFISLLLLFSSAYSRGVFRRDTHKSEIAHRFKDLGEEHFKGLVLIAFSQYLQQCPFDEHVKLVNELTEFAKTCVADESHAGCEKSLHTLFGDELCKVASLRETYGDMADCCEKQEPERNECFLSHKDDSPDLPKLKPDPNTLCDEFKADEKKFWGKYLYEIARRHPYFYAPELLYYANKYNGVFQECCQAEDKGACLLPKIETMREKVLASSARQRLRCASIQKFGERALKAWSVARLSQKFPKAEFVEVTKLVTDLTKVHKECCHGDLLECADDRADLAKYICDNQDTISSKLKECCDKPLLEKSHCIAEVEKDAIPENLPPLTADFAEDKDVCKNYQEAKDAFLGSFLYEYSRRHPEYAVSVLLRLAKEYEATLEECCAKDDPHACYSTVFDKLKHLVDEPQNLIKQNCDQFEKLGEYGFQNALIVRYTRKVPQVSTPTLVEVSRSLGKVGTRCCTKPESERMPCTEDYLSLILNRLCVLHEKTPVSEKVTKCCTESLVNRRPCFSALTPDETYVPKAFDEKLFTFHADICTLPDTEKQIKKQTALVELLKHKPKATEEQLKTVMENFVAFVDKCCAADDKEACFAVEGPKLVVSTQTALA
Test [11] in a line: probe aXIP binding to arrayed compounds – biochemical, NeuroSMM set, 635/667 nm fluorescence, primary screen (AID 1119).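 Note: probe is the protein aXip251-270 applied at 1 µg/mL to compound-printed slides; binding of probe to printed compounds measured as 667 nm fluorescence plus signal to noise.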 The settings on record: small-molecule microarray, higher = more signal, called active from +8 up or from −8 down.
Test [12] is described as follows: probe aNOTCH3 binding on compound microarray – biochemical, small-molecule microarray, 635/667 nm fluorescence, primary screen (AID 1120).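 Note: probe is a biotin-tagged antibody raised against NOTCH3 rather than NOTCH3 protein; score merges spot fluorescence near 667 nm with spot signal to noise.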 The settings on record: higher = more signal.
The nature of test [13]: probe aNOTCH2 binding on compound microarray – biochemical, small-molecule microarray, 635/667 nm fluorescence, primary screen (AID 1121).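 Note: score merges feature fluorescence read at 667 nm with its signal to noise.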 The settings on record: higher = more signal.
The target in test [14] is Carbonic anhydrase 2 (Homo sapiens) (UniProt P00918). Briefly: compounds binding carbonic anhydrase 2 – biochemical, small-molecule microarray, Alexa647-labelled CAII, profiling panel (AID 1122). As to conditions: CAII-A647 binding fluorescence, higher = more signal.
A short description of test [15]: COS7 lysate on small-molecule microarray, probe aHis, 635 nm (AID 1123).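 Note: z-score combines 667nm fluorescence intensity with signal-to-noise per printed compound spot.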 As to conditions: COS7 cell lysate, fluorescence, higher = more signal.
A short description of test [16]: probe aLAP1 signal on lysate-treated microarray – cell lysate, small-molecule microarray, COS7 lysate, primary screen (AID 1124).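 Note: lysate comes from COS7 cells expressing LAP1 and is applied at 0.3 µg/mL; score merges spot fluorescence near 667 nm with signal-to-noise over triplicate slides.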 As to conditions: probe aLAP1, fluorescence, higher = more signal.
A further test deals with Sam68 (KHDRBS1). Briefly: compounds binding KHDRBS1 protein – biochemical, small-molecule microarray, 635 nm fluorescence, primary screen (AID 1125).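 Note: score merges 667 nm channel intensity with signal to noise over triplicate slides.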 The settings on record: higher = more signal.
Test [17] has as its system Chordin-like protein 2 (CHRDL2). Briefly: compounds binding chordin-like 2 – biochemical, small-molecule microarray, 635 nm fluorescence, primary screen (AID 1126).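 Note: printed compound slides probed with Chrdl2 protein at 4 µg/mL for 1 h at 4 C; score merges 667 nm emission intensity with signal to noise over three replicate slides.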 The settings on record: fluorescence 635 nm, higher = more signal.
Test [18] addresses Concanavalin-A (Canavalia ensiformis) (UniProt P02866). As to the kind of experiment: compounds binding concanavalin A lectin – biochemical, small-molecule microarray, Alexa647 label, 635 nm, artefact control for SMM control protein annotation, primary screen (AID 1127).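 Note: z combines 667 nm emission intensity with signal-to-noise across three replicate slides.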 The settings on record: ConA-A647 binding fluorescence, higher = more signal.

Chain of Concanavalin-A (Canavalia ensiformis) (P02866 whole entry, looked up): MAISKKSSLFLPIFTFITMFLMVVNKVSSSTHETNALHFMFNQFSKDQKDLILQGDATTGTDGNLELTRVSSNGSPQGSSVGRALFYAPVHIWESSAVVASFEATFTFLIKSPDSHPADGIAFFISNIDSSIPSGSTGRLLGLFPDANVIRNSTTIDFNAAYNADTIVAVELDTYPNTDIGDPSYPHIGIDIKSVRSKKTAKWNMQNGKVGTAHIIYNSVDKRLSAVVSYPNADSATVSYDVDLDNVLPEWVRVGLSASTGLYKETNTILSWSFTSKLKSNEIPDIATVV

For `CC(C)NC(=O)[C@@]1(Cc2ccccc2I)c2ccccc2C(=O)N(Cc2ccccc2)[C@H]1c1ccc(CO)cc1`, the composite z-score in [1] was 0.997; in test [3], 0.337; in test [4], 0.447; in test [5] it was -0.726; in [6], 0.0438; in [7] it was -0.0503. The composite z-score was -0.422 in test [8]; 0.568 in [9]; 1.4 in test [10]; 0.162 with Albumin (Bos taurus); 0.204 in test [12]; -0.0608 in test [13]. Also, the composite z-score in test [14] is 0.481; in test [15] it was 1.96; in test [16] it was 0.206; with Sam68 (KHDRBS1), 1.29; in test [17], 0.325; in test [18], 0.968. The z-score in [2] was -1.09. The composite Z-score in test [11] is 1.17 (inactive).

On to `O=C1O[C@H](c2ccccc2)[C@H](c2ccccc2)N2[C@H]1[C@@H](C(=O)Nc1nc3ccccc3s1)[C@]1(C(=O)Nc3ccccc31)[C@H]2c1ccc(O)cc1`, for which the composite z-score was 1.35 in [1]; 0.684 in [3]; 0.281 in test [4]; -0.322 in [5]; -0.0903 in test [6]; -0.138 in test [7]. The composite z-score in [8] was -0.0272; in [9], 0.536; in [10], 1.27; with Albumin (Bos taurus), 0.164; in test [12] it was 0.156; in [13], -0.0873. For the same compound, the composite z-score is 0.36 in test [14]; 1.66 in [15]; 0.293 in test [16]; 1.02 in the test on Sam68 (KHDRBS1); 0.701 in [17]; 1.07 in test [18]. This compound returned a z-score in test [2] of -1.35. For the same compound, the composite Z-score in [11] is 0.0275 (inactive).

Turning to `O=C1OCCC=C[C@H]2OC34C=CCN(Cc5ccccc5)C(=O)[C@H]3N(CCCCCCO)C(=O)[C@@H]4C12` (stereo not given in full), the composite z-score is 1.04 in test [1]; -1.06 in test [3]; -0.214 in [4]; 0.232 in test [5]; -0.343 in [6]; -0.233 in [7]. Moreover, the composite z-score in test [8] was -0.402; in test [9], 0.366; in [10], -0.63; in the test with Albumin (Bos taurus), -0.0045; in test [12] it was -0.241; in test [13], -0.171. Besides, the composite z-score in test [14] was 0.898; in test [15], 1.2; in test [16], 0.0054; with Sam68 (KHDRBS1), 0.409; in test [17] it was -1.02; in test [18], -0.745. The compound also yielded a z-score in test [2] of -0.422. Also, the composite Z-score in [11] was 0.0421 (inactive).

As to `CCOc1cc(C(O)C2C=CC3C(=O)N(c4ccccc4)C(=O)C3N2Nc2ccc([N+](=O)[O-])cc2)ccc1O` (stereo not given), the composite z-score was 0.532 in [1]; 0.173 in test [3]; -0.085 in [4]; -0.255 in test [5]; -0.0165 in [6]; -0.0849 in [7]. Besides, the composite z-score was -0.489 in test [8]; 0.0762 in test [9]; 0.0502 in test [10]; 0.839 with Albumin (Bos taurus); 0.0488 in [12]; -0.0666 in [13]. The composite z-score in test [14] is 0.865; in test [15], 1.78; in test [16] it was 0.502; with Sam68 (KHDRBS1), 0.874; in test [17], -0.136; in test [18], 0.548. In [2], this compound displayed a z-score of -0.31. For the same compound, the composite Z-score in test [11] was -0.014 (inactive).

Regarding `Cc1ccc(S[C@]2(C(=O)NC3CC3)CC(=O)N(C3CCCCC3)[C@@H]2c2ccc(CO)cc2I)cc1`, the composite z-score was 1.43 in test [1]; 0.0327 in test [3]; 0.224 in test [4]; 0.406 in test [5]; -0.154 in test [6]; -0.304 in test [7]. Moreover, the composite z-score was 0.45 in test [8]; -0.0758 in test [9]; 0.874 in test [10]; 0.599 in the test with Albumin (Bos taurus); 0.0426 in test [12]; -0.123 in [13]. The composite z-score in test [14] came to 0.408; in test [15], 1.31; in [16] it was 0.396; with Sam68 (KHDRBS1), 1.28; in test [17], 0.0261; in test [18], 0.896. In addition, in test [2], the z-score was -2.79. For the same compound, the composite Z-score in test [11] was -0.186 (inactive).

In the case of `CCC(CC)C(O)C1C=CC2C(=O)N(c3ccccc3)C(=O)C2N1Nc1ccc(C#N)cc1` (stereo not given), the composite z-score in test [1] turned out to be 1.46; in test [3], 0.0717; in [4], 1.67; in [5], 0.55; in [6] it was 0.275; in test [7] it was 0.57. Besides, the composite z-score in test [8] stood at 1.78; in test [9], 0.602; in test [10] it was 1.08; with Albumin (Bos taurus) it was 1.09; in [12] it was 0.628; in [13] it was 0.241. Further, the composite z-score in test [14] was 0.729; in test [15], 2.61; in [16], -0.266; in the test with Sam68 (KHDRBS1), 1.3; in [17] it was 0.158; in [18] it was 1.23. The z-score in test [2] stood at 0.106. Moreover, the composite Z-score in test [11] was 0.35 (inactive).

In the case of `O=C/C=C/c1ccc2c(c1)OCO2`, the composite z-score in test [1] was 0.283; in test [3] it was 0.528; in test [4] it was -1.18; in test [5], -0.755; in test [6] it was -0.0748; in [7] it was -0.35. Besides, the composite z-score was -0.441 in test [8]; 0.122 in test [9]; 0.591 in [10]; -0.776 in the test with Albumin (Bos taurus); -0.0883 in test [12]; -0.109 in [13]. In addition, the composite z-score was -0.0937 in test [14]; -0.408 in test [15]; 1.57 in [16]; 0.256 with Sam68 (KHDRBS1); 1.11 in test [17]; 0.176 in test [18]. The compound further came in with a z-score in [2] of 0.301. Also, in test [11], the composite Z-score is 0.16 (inactive).

On to `CC1CC/C=C\[C@H]2OC34C=CCN(Cc5ccccc5)C(=O)[C@H]3N(CCCCCO)C(=O)[C@@H]4C2C(=O)O1` (stereo not given in full), for which the composite z-score in [1] is -0.853; in test [3] it was -0.918; in test [4] it was -0.457; in test [5] it was 0.163; in test [6], -0.0981; in test [7], -0.345. The composite z-score in test [8] is -0.0704; in test [9], 1.04; in test [10], 1.39; in the test with Albumin (Bos taurus) it was 0.363; in test [12], -0.213; in [13], -0.19. Besides, the composite z-score in [14] was 0.871; in test [15], -0.351; in [16] it was 1.4; in the test with Sam68 (KHDRBS1), -0.883; in test [17], -0.0737; in [18], -0.811. The z-score in [2] was found to be 0.28. For the same compound, in [11], the composite Z-score is 0.815 (inactive).
